# Laboratory results as given in the supplement of paper PMC6555819.
# Assays:
# Experiment in all cases: PBM binding z-score (relative to random genomic background probes); higher = stronger binding; sequences stand for … in GC…GCGATTGACAGCGTAGAATGAAGG
# [1] = tested on: FXR:RXRa (NR concentration 270 nM, RXRa partner concentration 90 nM)
# In short: (§1)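 Binding z-scores take random background probes as their reference. They come from custom Agilent 4×180K protein-binding microarrays incubated 1 h with ligand-free nuclear receptor dimers, with antibodies against each partner (one per run) detecting binding. Scanned fluorescence was regression-normalized.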
# [2] = tested on: LXRa:RXRa (NR concentration 270 nM, RXRa partner concentration 90 nM)
# In short: as §1
# [3] = tested on: LXRa homodimer (NR concentration 270 nM)
# In short: as §1
# [4] = tested on: LXRb:RXRa (NR concentration 270 nM, RXRa partner concentration 90 nM)
# In short: as §1
# [5] = tested on: LXRb homodimer (NR concentration 270 nM)
# In short: as §1
# [6] = tested on: PPARa:RXRa (NR concentration 270 nM, RXRa partner concentration 90 nM)
# In short: as §1
# [7] = tested on: PPARg:RXRa (NR concentration 180 nM, RXRa partner concentration 90 nM)
# In short: as §1
# [8] = tested on: PPARg:RXRa 270nM:90nM, anti-RXR (NR concentration 270 nM, RXRa partner concentration 90 nM)
# In short: as §1
# [9] = tested on: PPARg:RXRa 30nM:10nM, anti-RXR (NR concentration 30 nM, RXRa partner concentration 10 nM)
# In short: as §1
# [10] = tested on: PPARg:RXRa 90nM:30nM, anti-RXR (NR concentration 90 nM, RXRa partner concentration 30 nM)
# In short: as §1
# [11] = tested on: PPARg:RXRa DBDmut IVT, anti-RXR (DBD mutation: RXRa K156A/R161A, NR concentration 270 nM, RXRa partner concentration 90 nM)
# In short: as §1
# [12] = tested on: PPARg:RXRa IVT, anti-PPARg (NR concentration 270 nM, RXRa partner concentration 90 nM)
# In short: as §1
# [13] = tested on: PPARg DBDmut:RXRa IVT, anti-PPARg (DBD mutation: PPARg1 K132A/R137A, NR concentration 270 nM, RXRa partner concentration 90 nM)
# In short: as §1
# [14] = tested on: PPARg DBDmut IVT, anti-PPARg (DBD mutation: PPARg1 K132A/R137A, NR concentration 270 nM)
# In short: as §1
# [15] = tested on: PPARg homodimer (NR concentration 180 nM)
# In short: as §1
# [16] = tested on: PXR:RXRa (NR concentration 270 nM, RXRa partner concentration 90 nM)
# In short: as §1
# [17] = tested on: PXR homodimer (NR concentration 270 nM)
# In short: as §1
# [18] = tested on: RARa:RXR (NR concentration 270 nM, RXRa partner concentration 90 nM)
# In short: as §1
# [19] = tested on: RARa homodimer (NR concentration 270 nM)
# In short: as §1
# [20] = tested on: RARb:RXRa (NR concentration 270 nM, RXRa partner concentration 90 nM)
# In short: as §1
Sequence,PBM binding z-score [1],PBM binding z-score [2],PBM binding z-score [3],PBM binding z-score [4],PBM binding z-score [5],PBM binding z-score [6],PBM binding z-score [7],PBM binding z-score [8],PBM binding z-score [9],PBM binding z-score [10],PBM binding z-score [11],PBM binding z-score [12],PBM binding z-score [13],PBM binding z-score [14],PBM binding z-score [15],PBM binding z-score [16],PBM binding z-score [17],PBM binding z-score [18],PBM binding z-score [19],PBM binding z-score [20]
TCTAGTTGGTAAAAGGTCACACACTCGAAATGCG,5.62,5.67,4.26,5.25,1.91,5.95,8.69,8.46,8.09,9.72,3.1,5.1,1.72,2.8,5.34,5.37,2.68,6.35,5.12,4.93
AGAATGAGGTTATTACGATCAGGGAATTGCGGTC,2.01,1.7,0.373,1.49,0.0914,2.66,1.55,1.88,0.584,1.11,3.27,2.51,1.02,0.66,0.902,1.26,0.487,1.78,1.21,1.42
CTCGACAGGTCGGTTGAGGTGAGTATACGGATAA,1.43,-0.211,-0.296,-0.278,-0.791,0.423,0.166,-0.237,-0.356,-0.324,-0.656,0.236,-0.149,-0.718,-0.0437,0.653,-0.282,0.493,-0.539,0.905
ATACCAAGGTGATCGTGAGGTCTTTGATACTAAC,0.467,0.136,0.00658,0.0706,-0.603,0.646,0.322,0.105,-0.238,-0.296,0.237,1.08,0.449,0.702,0.551,0.655,-0.114,0.833,0.255,0.705
CCTACCGGGCCATTCAGAGGTCATTGATCATATG,3.15,4.65,6.83,4.07,0.358,3.77,1.05,2.26,0.311,1.27,0.333,1.62,-0.171,-0.538,2.87,5.36,2.87,5.57,0.404,3.29
AGAATGAGGTTAAGATCACGGAAACAGAATACAT,2.44,1.8,0.0665,1.91,0.115,3.74,2.6,2.66,1.17,2.11,3.1,2.73,1.28,0.711,1.19,1.28,0.346,2.31,0.826,2.24
ATATGTGGGTTAGCTGGGGTCATTCAGACTAGGC,4.69,5.5,2.93,4.93,2.51,5.09,5.17,4.9,2.27,4.19,6.16,5.6,3.15,2.88,3.21,6.47,6.39,5.9,1.64,2.96
TAGCCTGGGTCAGATCGGGCCAGTATACGCTATA,1.63,0.208,-0.918,0.153,-0.84,1.32,0.579,0.64,-0.488,0.167,-0.428,0.885,-0.83,-0.762,-0.849,0.931,-0.947,0.69,-0.739,2.33
CAAACTAGGTCACGAAAGGTCACAGTCGAATGAC,6.73,7.6,5.88,6.82,1.64,6.62,10.1,8.34,6.6,8.57,8.61,9.14,2.02,1.37,4.6,6.61,1.31,7.03,2.46,5.7
ACAGACAGGTGATGAAGATAACTCAGGCTATCAT,-0.21,-0.125,-0.283,-0.276,-0.0745,-0.164,0.734,-0.057,0.429,0.0893,-0.0309,0.209,0.00107,0.948,0.0066,-0.435,0.0307,-0.227,0.47,0.0491
GCAGACAGGTGAAATGCAGGTAACTCAGGGTGGC,-0.157,0.0887,-0.625,-0.157,-0.898,1.23,0.71,0.196,-0.445,0.00263,1.43,1.14,-0.233,-1.24,-0.0768,-0.249,0.00173,0.324,-0.661,0.683
ACTATTAGTTTAGACGAGGGCAACCGATAGGTTG,0.453,0.483,0.356,0.275,0.368,0.386,0.651,0.246,-0.0368,-0.045,0.00795,0.402,0.0772,1.14,0.811,1.29,0.902,1.26,1.02,1.25
CAAACTTGGTCACAGAGGTCAAAGTCCGTGCGTA,5.4,5.01,5.81,5.15,1.63,5.31,4.74,5.07,2.04,4.21,2.87,4.58,0.599,0.268,3.66,6.07,3.89,6.64,1.42,4.34
ACTATTAGTTGAGACGAGGGCAACGGATAGGTTG,0.259,0.127,-0.147,0.0625,0.209,0.0596,0.652,-0.1,-0.0194,-0.207,-0.0332,0.424,0.418,0.955,0.155,1.32,0.265,1.26,0.262,0.843
AGAATGAGGTTATTAAGATTAGGGAATTGCGGTC,1.47,1.57,0.419,1.24,0.178,2.61,1.17,1.57,0.697,1.37,2.99,2.43,1.23,0.542,1.01,1.02,0.66,1.52,0.918,1.47
